Results on 36 compounds are retold here after PubChem BioAssay (NCI).

Structures are written as SMILES. Compounds without any hit were thinned out: in the full panel of roughly 83,000, 20% have a hit.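 Percent growth is the endpoint: 0 to 100 indicates growth inhibition (40 means 60% inhibition), 0 means no net growth, and negative values indicate cell death.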 Values without a mark were called inactive. Calls of active or inactive are those of the source. The calls were made as follows: active = growth percent below 10; inactive = the rest.

One assay deals with MALME-3M melanoma. Nature of the assay: NCI-60 one-dose screen, 48 h (100 = growth as untreated, 0 = no growth, -100 = all killed). As to conditions: 10 µM unless noted.
`C=C1C(=O)O[C@H]2[C@H]1CC/C(COC(=O)C(=O)c1cn(Cc3ccccc3)c3ccccc13)=C\CC[C@@]1(C)O[C@@H]21`: the growth was -41.7% (active).
With `O=C1C2C(C(=O)[N]1[Hg][c]1cccs1)C1(Cl)C(Cl)=C(Cl)C2(Cl)C1(Cl)Cl` (stereo unspecified), the growth was -63.7% (active).
For the compound `O=C1CN=C(c2ccc(Cl)cc2)c2sccc2N1`, the growth was 97.4%.
`O=C1NC(=O)C(=Cc2cccn2CCCCCn2c3ccccc3c(=O)c3ccccc32)C(=O)N1`: the growth was 119%.
Regarding `Nc1c(F)cc(-c2nc3cc(F)ccc3[se]2)cc1Br`, the growth was 87%.
Regarding `O=[N+]([O-])CC(c1ccccc1Cl)c1c(-c2ccccc2)[nH]c2ccccc12` (stereo unspecified), the growth was 42.1%.
For `CC(CO)NC1CCCCC1` (stereo unspecified), the growth is 103%.
As to `OCCNC(Cc1ccccc1)c1ccc2c(c1)OCO2` (stereo unspecified), the growth is 90.8%.
Consider `Clc1cccc(N2COOC3(OOC2)C2CC4CC(C2)CC3C4)c1`, for which the growth is 73.5%.

Another assay has as its system MDA-MB-231 breast. Described as above. As to conditions: 10 µM unless noted.
For the compound `CCCC[C@H](NC(=O)[C@H]1CCCCN1C)C(=O)N(C)[C@H](C[C@@H](OC(C)=O)c1nc(C(=O)N[C@@H](Cc2ccccc2)C[C@H](C)C(=O)OCC)cs1)C(C)C`, the growth is 5.49% (active).
On the same count and under the same terms, for `O=C([O][Hg][CH2]C1OCCOC1[CH2][Hg][O]C(=O)c1ccccc1)c1ccccc1` (stereo unspecified) the value was 93.2%.
On to `Cn1cc(-c2csc(-c3cn(CCN4CCOCC4)c4ccccc34)n2)c2cccnc21`, for which the growth is 69.8%.
For the compound `O=C(O)c1c(Cl)n(Cc2ccc(O)cc2)c2ccc(O)cc12`, the growth was 102%.
Still for that read-out and setting: for `CCCCCCCCCCCCCCCCCCOc1ccccc1COP(=O)(O)OOCC[N+](C)(C)C` the value was -40.7% (active).
On to `CC(C)(C)N1CC1C#N` (stereo unspecified), for which the growth was 96.3%.
Turning to `COC(=O)[C@@H](C)C[C@H](Cc1ccc2ccccc2c1)NC(=O)c1csc([C@@H](C[C@H](C(C)C)N(C)C(=O)[C@@H](NC(=O)[C@H]2CCCCN2C)C(C)C)OC(C)=O)n1`, the growth was 21.2%.
For `CCCCC1(CCC)C(=O)NC(=S)NC1=O`, the growth was 113%.
On the same count and under the same terms, to `Nc1ccc(Cl)cc1` belongs 104%; to `COc1ccc([As]=[As]c2ccc(OC)c(NCS(=O)(=O)O)c2)cc1NCS(=O)(=O)O` (stereo unspecified), 4.41% (active); to `CC1(C)C(C(=O)c2cn(CCCCF)c3ccccc23)C1(C)C`, 94%.
On to `O=[N+]([O-])c1ccc([Se]C2CCCCC2Cl)c([N+](=O)[O-])c1` (stereo unspecified), for which the growth was 61.7%.
Take `COP(=O)(OC)C(O)c1ccc(Cl)cc1` (stereo unspecified): the growth was 123%.
For the compound `Cc1cnc(/C=C/C(=O)O)cc1-c1cc2c(cc1C)C(C)(C)CCC2(C)C`, the growth was 80.9%.
As to `COC(=O)[C@H](C[C@H](Cc1ccccc1)NC(=O)c1csc([C@@H](C[C@H](C(C)C)N(C)C(=O)[C@@H](NC(=O)[C@H]2CCCCN2C)C(C)C)OC(C)=O)n1)NC(=O)OCc1ccccc1`, the growth was 5.23% [8.5 µM] (active).
`Cc1ccc2c(C(C[N+](=O)[O-])c3cccs3)c(-c3ccccc3)[nH]c2c1` (stereo unspecified): the growth was 44.1%.
As to `CCOC(=O)[C@@H](C)C[C@H](Cc1ccccc1)NC(=O)c1csc([C@@H](C[C@H](C(C)C)N(C)C(=O)[C@@H](NC(=O)[C@H]2CCCCN2C)C(C)(C)C)OC(C)=O)n1`, the growth was -5.5% (active).
Same read-out and setting: for `NC(=O)C(Br)c1ccccc1` (stereo unspecified) the value was 87.8%; for `CC(=O)O[C@H](C[C@H](C(C)C)N(C)C(=O)[C@@H](NC(=O)[C@H]1CCCCN1C)C(C)C)c1nc(C(=O)N[C@@H](Cc2ccccc2)C[C@H](C)C(=O)O)c(CCOCc2ccccc2)s1`, 9.48% (active).
Turning to `O=NN1CCCc2cccc(O)c21`, the growth was 78.8%.
Turning to `C#C[C@]1(OC(=O)CCCCCC)CC[C@H]2[C@@H]3CCC4=CC(=O)CC[C@@H]4[C@H]3CC[C@@]21C`, the growth is 59.7%.
As for `CC(=O)OC1C(OC/C2=C/C3[C@@H](C(C)C)CC=C(C)[C@@H]3CC(OC(=O)/C=C/c3cn(C)cn3)[C@]3(C)C=C[C@@]2(O)O3)OCC(O)C1O` (stereo partly specified), the growth was 41.8%.
As for `COC1CC2c3ccccc3C1C(C)=[N+]2C` (stereo unspecified), the growth is 99.5%.
Still for that read-out and setting: to `NC(=O)CNc1ccc([As]=[As]c2ccc(NCC(N)=O)cc2)cc1` (stereo unspecified) belongs 30%; to `CCCCCN(CCCCC)CC(O)c1cc(Cl)ccc1OC` (stereo unspecified), 18.8%.
Still for that read-out and setting: to `ClC1=C(Cl)C(Cl)(C2(Cl)C(Cl)=C(Cl)C(Cl)=C2Cl)C(Cl)=C1Cl` belongs -29.3% (active); to `CCOC(=O)[C@@H](C)C[C@H](Cc1ccccc1)NC(=O)c1nc([C@@H](C[C@H](C(C)C)N(C)C(=O)[C@@H](NC(=O)[C@H]2CCCCN2C)C(C)C)OC(C)=O)sc1CCOCc1ccccc1`, -49.8% (active).
